PDI turbidity: inhibitors of human protein disulfide isomerase. 350,000 compounds, 0.052% hits. P07237. inhibition, % at 10 µM. PDI insulin aggregation turbidity, A650, 90 min. AID 588391;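 active = mean inhibition across replicates of 30% or more, whatever share of single replicates reach that level; inconclusive = mean inhibition below 30% while every single replicate reaches 30%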
Target sequence (P07237 whole entry, looked up): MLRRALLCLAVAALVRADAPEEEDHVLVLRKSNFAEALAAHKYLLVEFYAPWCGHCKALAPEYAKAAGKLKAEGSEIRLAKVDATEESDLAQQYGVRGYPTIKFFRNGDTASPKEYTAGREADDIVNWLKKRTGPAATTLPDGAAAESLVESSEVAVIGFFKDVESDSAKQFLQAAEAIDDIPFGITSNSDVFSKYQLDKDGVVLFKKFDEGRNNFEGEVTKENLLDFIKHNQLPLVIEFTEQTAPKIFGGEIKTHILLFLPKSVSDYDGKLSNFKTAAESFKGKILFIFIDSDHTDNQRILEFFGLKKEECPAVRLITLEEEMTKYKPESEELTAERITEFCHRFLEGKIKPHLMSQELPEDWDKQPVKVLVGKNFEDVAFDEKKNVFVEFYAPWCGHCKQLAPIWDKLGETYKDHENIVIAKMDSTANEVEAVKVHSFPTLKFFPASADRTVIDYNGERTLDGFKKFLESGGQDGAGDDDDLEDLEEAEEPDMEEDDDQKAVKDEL
AF4-AF9 inh: MLL-AF4/AF9 protein interaction inhibition | P42568 | AlphaScreen, biotin-AF4 peptide binding to FLAG-AF9 | inhibition, % at 10 µM | 350,000 compounds, 0.47% hits | AID 651704;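 active = every replicate reaching a set inhibition limit, whatever the replicate mean, cut at about 25% in these data; inconclusive = mean inhibition reaches that limit but some replicates miss it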
DENV2 CPE: protects cells from dengue virus 2 cytopathic effect; CPE inhibition, % at 9.99 µM; DENV2-infected cells, cytopathic effect rescue, plate reader; AID 651640; 350,000 compounds, 1.7% hits; in the data active = CPE inhibition above about 20%, passing the limit was not always enough; inconclusive = no clear call, values can overlap the other calls; tested in BHK-21 cells
ERAP1 inh: inhibitors of human ERAP1 aminopeptidase | recombinant ERAP1, Leu-AMC fluorescence, 60 min | 340,000 compounds, 0.15% hits | AID 652197 | Q9NZ08 | inhibition, % at 10.7 µM;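 active = mean replicate inhibition of at least 30%, or all replicates individually reaching that 30% level; inactive = mean below 30% and not every replicate reaching it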
ERp5 block: blocks human ERp5 reductase activity on insulin | ERp5 insulin aggregation, absorbance 650 nm, 90 min | inhibition, % at 9.99 µM | 350,000 compounds, 0.05% hits | AID 651711;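 active = mean replicate inhibition above about 25%, with every replicate also reaching it, limit read from the data, passing the limit was not always enough; inconclusive = only one of those two criteria met; inactive = neither criterion met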
Each line names hits and unclear results; the compound was inactive in the other large screens; ! = repeats disagree. Sampled rows, rich in hits. Any-hit rate of the full collection: about 1.8%.

COCc1cccc(-c2csc(C(O)c3ccc(F)c(F)c3)n2)c1 (stereo unspecified)	none
C[C@H](CO)N1C[C@H](C)[C@H](CN(C)Cc2ccc(Oc3ccccc3)cc2)Oc2c(NC(=O)Nc3ccc4c(c3)OCO4)cccc2C1=O	none (no result: PDI turbidity)
O=S(=O)(c1cccc(F)c1)N1CC[C@@H]2[C@H]1c1cc(-c3cccc(F)c3)ccc1N[C@@H]2CO	DENV2 CPE 51.6 (no result: PDI turbidity, AF4-AF9 inh, ERAP1 inh, ERp5 block)
C/C=C/c1ccc2c(c1)[C@H]1[C@H](CCN1S(=O)(=O)c1ccccc1)[C@H](CO)N2	none (no result: PDI turbidity, AF4-AF9 inh, ERAP1 inh)
C[C@H](CO)N1C[C@H](C)[C@H](CN(C)Cc2cccc(F)c2)Oc2ncc(Br)cc2C1=O	ERp5 block 82.4!
COc1ccc(NC(=O)N(C)C[C@@H]2Oc3ccc(NS(=O)(=O)c4cn(C)cn4)cc3CC(=O)N([C@H](C)CO)C[C@@H]2C)cc1	DENV2 CPE 77 (no result: PDI turbidity)
C[C@H](CO)N1C[C@H](C)[C@H](CN(C)Cc2ccc(Oc3ccccc3)cc2)Oc2ccc(NC(=O)NC3CCCCC3)cc2CC1=O	none (no result: PDI turbidity)
O=S(=O)(c1ccccc1F)N1CCCCN2[C@@H](CO)[C@@H](c3ccc(-c4ccncc4)cc3)[C@@H]2C1	none (no result: PDI turbidity)
O=C(c1ccc2c(c1)OCO2)N1CC(=O)N2[C@H](CO)[C@@H](c3ccc(C#Cc4ccccc4)cc3)[C@@H]2C1	DENV2 CPE inconclusive (no result: PDI turbidity)
CCS(=O)(=O)NCC[C@@H]1CC[C@H](NC(=O)Cc2ccccn2)[C@@H](CO)O1	none (no result: PDI turbidity)
COCC(=O)N1CC2(CCN(C(C)=O)CC2)c2c([nH]c3cc(OC)ccc23)[C@@H]1CO	none (no result: PDI turbidity)
CCOC(=O)C(=C1Nc2ccccc2N1)n1c(-c2cnccn2)nc2ccccc21	DENV2 CPE 57 (no result: PDI turbidity)
CC(C)(C)Cc1c(-c2ccc(Br)cc2)nc2ccc(Br)cn12	DENV2 CPE 101
COc1ccccc1NC(=O)N[C@@H]1C=C[C@H](CC(=O)N[C@@H](C)c2ccccc2)O[C@H]1CO	DENV2 CPE 66 (no result: PDI turbidity)
C[C@H](CO)N1C[C@H](C)[C@H](CN(C)Cc2ccc(-c3ccccc3)cc2)Oc2c(NC(=O)Nc3ccc4c(c3)OCO4)cccc2C1=O	DENV2 CPE 21 (no result: PDI turbidity)
Cc1nc2scc(C)n2c(=O)c1S(=O)(=O)Nc1ccc(N2CCN(C(=O)C(C)C)CC2)cc1	DENV2 CPE 51
COc1ccc2c3c([nH]c2c1)[C@@H](CO)N(S(=O)(=O)c1cn(C)cn1)CC31CCN(Cc2ccccc2F)CC1	none (no result: PDI turbidity)
C[C@@H]1CN([C@H](C)CO)C(=O)c2cc(NC(=O)CCC(F)(F)F)ccc2O[C@@H]1CN(C)S(=O)(=O)c1ccc(Cl)cc1	none (no result: PDI turbidity)
CC(C)(C(=O)N1CCC1(C)C(=O)NC1Cc2ccccc2C1)c1ccccc1 (stereo unspecified)	none
O=C(Cn1c(=O)oc2cc(S(=O)(=O)NCc3ccccc3)ccc21)N1CCCC1	AF4-AF9 inh 29 (no result: ERAP1 inh)
C=CCNC(=S)N1CCC(C(=O)c2ccc(F)cc2)CC1	DENV2 CPE 53
O=C(N[C@@H]1CC[C@H](CCNS(=O)(=O)c2ccc(Cl)cc2)O[C@H]1CO)c1cccnc1	none (no result: PDI turbidity)
C/C(CC(=O)Nc1ccc(Cl)c(Cl)c1)=N\NC(=O)Cc1ccccc1	DENV2 CPE 51
COc1ccc2c3c([nH]c2c1)[C@@H](CO)N(C(=O)NC(C)C)CC31CCN(Cc2ccc(F)cc2)CC1	none (no result: PDI turbidity)
OC[C@@H]1[C@@H](c2ccc(-c3ccc(F)cc3)cc2)[C@H]2CN(Cc3ccncc3)CCCCN12	none (no result: PDI turbidity)
COc1ccc(S(=O)(=O)N(C)C[C@@H]2Oc3ccc(NC(=O)Nc4ccc(F)cc4)cc3CC(=O)N([C@H](C)CO)C[C@@H]2C)cc1	none (no result: PDI turbidity, AF4-AF9 inh, ERAP1 inh, ERp5 block)
C[C@@H]1CN([C@@H](C)CO)C(=O)c2cccc(NC(=O)Nc3ccc4c(c3)OCO4)c2O[C@@H]1CN(C)C	DENV2 CPE 24 (no result: PDI turbidity)
C[C@H](CO)N1C[C@H](C)[C@H](CN(C)Cc2cncnc2)Oc2cc(-c3cccnc3)ccc2S1(=O)=O	none (no result: PDI turbidity)
C[C@H]1CN([C@@H](C)CO)C(=O)c2cccc(NC(=O)C3CC3)c2O[C@H]1CN(C)CC1CCCCC1	none
Cc1cccc[n+]1CC(=O)/C=C1\N(C)c2ccccc2C1(C)C	none
COc1cccc(/C=N/NC(=O)C(=O)N/N=C/c2cccc(OC)c2OC)c1OC	DENV2 CPE 85
C[C@@H]1CCCCO[C@@H](CN(C)Cc2ccc(C(=O)O)cc2)[C@@H](C)CN([C@@H](C)CO)C(=O)c2cc(NS(C)(=O)=O)ccc2O1	DENV2 CPE 48 (no result: PDI turbidity)
COc1ccc(Cl)c2sc(N3CCN(C(=O)c4ccco4)CC3)nc12	DENV2 CPE 104.5
O=C(OCc1ccccc1)N1CCC2CC1c1cc(Cl)ccc12 (stereo unspecified)	none
O=C(CN1C(=O)C2(OCCO2)c2cc(Br)ccc21)NO	ERAP1 inh 34 (no result: AF4-AF9 inh)
Cc1ccc(OCCNC(=O)C2CCCCC2)cc1	none (no result: DENV2 CPE)
C[C@H]1CN([C@@H](C)CO)C(=O)c2cc(NS(=O)(=O)c3ccc(F)cc3)ccc2O[C@H]1CN(C)Cc1ccccc1	DENV2 CPE 47 (no result: PDI turbidity)
Cc1sc2ncnc(N3CCC(C(=O)Nc4ccc(Cl)cc4Cl)CC3)c2c1C	DENV2 CPE 30
COc1ccc(/C=C/c2nnc(NC(=O)C(C)(C)C)s2)cc1	DENV2 CPE 70 (no result: AF4-AF9 inh)
CS(=O)(=O)N1CC2(C1)[C@@H](c1ccccc1)[C@@H](CO)N2CCC(F)(F)F	DENV2 CPE 20 (no result: PDI turbidity)
Clc1ccc(-c2csc(-c3cccnc3)n2)s1	DENV2 CPE 51.0 (no result: ERAP1 inh)
C[C@@H]1CN([C@H](C)CO)C(=O)c2cccc(NC(=O)CCCCCC(=O)Nc3ccccc3N)c2O[C@H]1CN(C)Cc1ccc(C(F)(F)F)cc1	none (no result: PDI turbidity)
C[C@H]1CN([C@@H](C)CO)C(=O)c2cc(NC(=O)CCCN(C)C)ccc2O[C@@H]1CN(C)S(=O)(=O)c1ccc(Cl)cc1	DENV2 CPE active (no result: PDI turbidity)
C[C@H]1CN([C@@H](C)CO)C(=O)c2cccc(NC(=O)Nc3ccc4c(c3)OCO4)c2O[C@H]1CN(C)Cc1ccccc1	none (no result: PDI turbidity)
O=C(C[C@@H]1CC[C@H](NC(=O)Nc2ccc3c(c2)OCO3)[C@@H](CO)O1)NCc1ccc2c(c1)OCO2	DENV2 CPE 24 (no result: PDI turbidity)
CN(C)CC(=O)N1[C@H](CO)[C@@H](c2ccc(C#CC3CCCC3)cc2)[C@@H]1C#N	DENV2 CPE 34 (no result: PDI turbidity)
CC1(C(=O)NS(=O)(=O)Cc2cccc(Cl)c2)CCN1C(=O)c1ccc(C2CCCCC2)cc1 (stereo unspecified)	DENV2 CPE 90
O=S(=O)(c1ccccc1F)N1CC[C@@H]2[C@H](CO)Nc3ccc(-c4ccccc4)cc3[C@@H]21	DENV2 CPE 23.8 (no result: PDI turbidity)
CCN1CCSc2ccc(C(=O)NCc3ccccc3C)cc21	AF4-AF9 inh 49 (no result: PDI turbidity)
COC(=O)C1CCN(C2=C(NS(=O)(=O)c3ccc(Cl)cc3)C(=O)c3ccccc3C2=O)CC1	AF4-AF9 inh 39
CN(C)c1ccc(C=Nc2ccc(N(C)C)cc2)cc1	none (no result: AF4-AF9 inh, DENV2 CPE, ERAP1 inh, ERp5 block)
CCNC(=O)C[C@H]1CC[C@@H]2[C@H](COC[C@H](O)CN2C(=O)Nc2cccc(OC)c2)O1	none (no result: PDI turbidity, AF4-AF9 inh, ERAP1 inh, ERp5 block)
